TDP1 cell noCPT = qHTS for Inhibitors of human tyrosyl-DNA phosphodiesterase 1 (TDP1): qHTS in cells in absence of CPT. DT40 Tdp1-/- hTDP1 cells, no CPT, ATP luminescence, 48 h. Potency, µM (titrated, usually from 46.2 µM), for the others: at the top dose activity change, negative = growth inhibition, hits mostly inhibitors. 420,000 tested, 15% active; further: potency means the concentration at half of the fitted maximal effect; nearly all actives have a fitted effect of over 55% in size
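Luminescent ATP content (CellTiter-Glo) served as the growth readout. Knockout chicken DT40 cells expressing human TDP1 were exposed to compounds without camptothecin for a minimum 48 hr at 37 °C.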
HT1080NT lethal = kills 2HG-producing HT-1080-NT fibrosarcoma cells. HT-1080-NT fibrosarcoma viability, CellTiter-Glo ATP luminescence, 48 h. Potency, µM (highest dose often 46.1 µM), inactives show at the highest dose activity, negative = less viability, actives largely listed as cytotoxic. 360,000 tested, 1.6% active. AID 686970;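 further: NT is the 2HG producing partner of a matched IDH1 knockdown line; potency means the concentration at half of the fitted maximal effect; 0% = DMSO-treated cells and -100% = media-only wells without cells; nearly all actives have a fitted effect of over 55% in size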
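HT-1080-NT fibrosarcoma cells (2HG-overproducing), 750 cells/well in RPMI with 5% FBS, dosed after 2 h and incubated 48 h at 37C. CellTiter-Glo luminescence normalized to DMSO and no-cell wells; concentration-response curves fitted and classed.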
IL1B secr inh = blocks inflammasome-driven IL-1 beta release. AID 743279. activity change, % at 57.5 µM. THP-1 LPS/ATP IL-1B secretion, AlphaLISA, 16 h; hits give low values. 360,000 tested, 4.7% active; in the data active means activity change below about -50%; inconclusive means mostly about -30% to -49%
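THP-1 cells pretreated 1 hr with compounds (up to 57.5 uM final), then stimulated with LPS (250 ng/mL final) plus ATP (1.25 mM final); secreted IL-1B measured by AlphaLISA after 16 hr, decreased signal indicating inhibition.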
HT1080 IDH1KD tx = kills HT-1080 cells with IDH1 knockdown; Potency, µM (titrated, usually from 46.1 µM), for the others: top-dose activity, negative = toxicity, actives largely listed as cytotoxic; 360,000 tested, 2% active; AID 686971; HT-1080 IDH1 knockdown viability, ATP luminescence, 48 h;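 further: potency means the concentration at half of the fitted maximal effect; 0% = DMSO wells and -100% = cell-free medium wells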
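Assay cells: HT-1080 with IDH1 knockdown, 750 per well, RPMI/5% FBS. Exposure: 48 h at 37 °C following 2 h pre-incubation. Read: CellTiter-Glo luminescence; fitted concentration-response, curve class assigned.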
ELG1 DNA repair = ELG1-dependent DNA repair inhibition; HEK293T ELG1-luciferase reporter, luminescence, 16 h; DNA damage induced by 5-fluorouridine; Potency, µM (top dose mostly 46.1 µM), for inactives: at the top dose activity change, negative = inhibition, actives largely listed as inhibitors; 330,000 tested, 2.3% active; AID 504467; further: potency means the concentration at half of the fitted maximal effect; nearly all actives have a fitted effect of over 55% in size
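Reporter activity after DNA damage by 5-fluorouridine is monitored. Compound-treated cells incubate 16 hr at 37 °C, then ONE-Glo is added for 30 min before luminescence reading.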
TDP1 cell CPT = DT40-hTDP1 cell growth loss with CPT; Potency, µM (top dose mostly 46.2 µM), inactives show at the top dose activity change, negative = growth inhibition, hits mostly inhibitors; 420,000 tested, 12% active; chicken DT40 Tdp1-/-;hTDP1 cells + 20 nM CPT, ATP luminescence, 48 h; further: potency means the concentration at half of the fitted maximal effect; nearly all actives have a fitted effect of over 55% in size
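Cell growth measured by CellTiter-Glo luminescence after a minimum 48 h, 37 C compound exposure with 20 nM CPT in Tdp1-knockout DT40 cells stably expressing hTDP1, seeded 400/well; qHTS titration format.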
Numbers without * were called inactive; ? = inconclusive; . = not tested or not shown; [ ] = remark or other dose. Rows were chosen to be rich in hits. Some 19% of all compounds tested hit in one or more screens of this group. Unless noted, the call rests on the fitted dose curve; in most records, active means well fitted curve in the direction sought with a large enough effect; inconclusive means small, poorly fitted or top-dose-only effect, or another doubt; inactive means no such curve, though single readings can be large; an effect the other way counts as inactive or inconclusive. Unless noted, on the % scale 0 is the no-effect control and ±100 the full control effect.

SMILES | TDP1 cell noCPT | HT1080NT lethal | IL1B secr inh | HT1080 IDH1KD tx | ELG1 DNA repair | TDP1 cell CPT
COc1ccc(CCNc2oc(Cc3cccc4ccccc34)nc2C#N)cc1OC | ? | -23% | ? | -23% | 16µM* | ?
C/C(=N\NS(=O)(=O)c1ccc(C)cc1)c1cccs1 | -30% | 1% | -16 | -2% | 9% | -2%
O=C(Cn1c(COc2ccccc2)nc2ccccc21)Nc1cc(Cl)cc(Cl)c1 | ? | ? | 7 | ? | 3% | 18µM*
COc1cc([N+](=O)[O-])ccc1NC(=O)N1CCN(c2cc(-c3noc(C)n3)ccc2C)CC1 | ? | . | . | . | . | -23%
O=C(N/N=C/c1cc(Cl)cc(Cl)c1O)c1ccncc1 | 15µM* | ? | 10 | 3.7µM* | ? | 6.5µM*
CCCSc1nnc2n(C)c(=O)c3c4c(sc3n12)CCC4 | ? | -20% | 1 | ? | -3% | ?
O=C(c1ccc(N2CCOCC2)c([N+](=O)[O-])c1)N1CCCC(C(F)(F)F)C1 (stereo not drawn) | -25% | 1% | -6 | 14% | 5% | -20%
Cc1cc2nccnc2cc1C | -3% | 1% | 6 | 4% | . | 0%
CCOc1ccc(NC(=O)C(C)NC(=O)c2ccccc2Cl)cc1S(=O)(=O)N1CCCC1 (stereo not drawn) | 15% | -1% | 6 | 16% | 22% | -16%
C=COCCCNc1ncnc2sc(-c3ccccc3)cc12 | 15µM* | -8% | -9 | -18% | ? | 16µM*
Cc1cccc(NC(=O)CSc2nc(=O)n(Cc3cccnc3)c3c2CCC3)c1 | -30% | . | . | . | . | -29%
CCOc1ccccc1N1CCN(C(=O)c2ccc(Cl)c(S(=O)(=O)N3CCCCC3)c2)CC1 | ? | -21% | ? | -24% | 23µM* | ?
Cc1nc(/C=C\C(=O)O)c2cc(C)oc2n1 | -7% | 24% | -66* | 19% | -6% | 3%
COc1ccc(CCC(=O)NC(C)c2ccccc2)cc1OC (stereo not drawn) | -5% | 0% | -10 | 9% | 13% | -5%
CCn1cc(CCC(=O)NCCN2CCOCC2)c2ccccc21 | 8% | -4% | 25 | 4% | 7% | -4%
O=C(Nc1ccccc1)c1cccc(N2C(=O)C3C4C=CC(C5CC45)C3C2=O)c1 (stereo not drawn) | ? | -21% | -55* | -1% | ? | -1%
CC(C)(C)n1ncc2c(=O)n(Cc3ccc(Cl)cc3Cl)cnc21 | 15µM* | -4% | ? | 0% | 2% | 16µM*
COc1ccc(-n2ncc3c2ncn2nc(COc4ccc(Cl)cc4)nc32)cc1 | 5% | . | . | . | . | -5%
COCCN(C(=O)COC(=O)c1ccccc1Nc1ccccc1)c1c(N)n(Cc2ccccc2)c(=O)[nH]c1=O | ? | ? | -53* | ? | ? | 21µM*
COC(=O)c1c(C(=O)OC)c(-c2ccc(C)cc2)n2c1CS(=O)(=O)C2 | ? | -3% | 15 | -4% | 4% | -26%
CCCn1c(SC(C)C(=O)NC2CC2)nnc1-c1ccncc1 (stereo not drawn) | 18% | 1% | 0 | 1% | 24% | -11%
N#C/C(=C(/O)COc1ccccc1)c1nc2ccccc2s1 | ? | 0% | 8 | 7% | ? | -17%
COc1ccc(S(=O)(=O)NCc2cccnc2)cc1Br | 5.8µM* | 0% | 0 | 16µM* | ? | 4.6µM*
O=C1C2C3C=CC(C4CC34)C2C(=O)N1/N=C/c1ccc(-c2ccc(F)cc2[N+](=O)[O-])o1 (stereo not drawn) | 23µM* | -17% | ? | -10% | ? | ?
O=C(/C=C/c1cccc(F)c1)N1CCN(c2ccccn2)CC1 | -3% | 2% | 32 | -8% | ? | -24%
SMILES | TDP1 cell noCPT | HT1080NT lethal | IL1B secr inh | HT1080 IDH1KD tx | ELG1 DNA repair | TDP1 cell CPT
CC(C)(C)N(Cc1ccccc1)C(=O)COC(=O)CN1C(=O)NC2(CCCC2)C1=O | ? | 7% | 4 | 0% | ? | ?
Cc1ccc(C)c(NS(=O)(=O)c2ccc(OCC(=O)NCc3ccco3)cc2)c1 | 23µM* | 6% | 9 | 12% | ? | ?
CCN(C(=O)CSc1nc(C)c(C)c(C)n1)C1CCS(=O)(=O)C1 (stereo not drawn) | 3% | 0% | 20 | -3% | 15% | 0%
COCCC(=O)N1CCCC(CCC(=O)NCc2ccc(F)c(F)c2)C1 (stereo not drawn) | -5% | 10% | 0 | -1% | ? | -19%
Cc1ccc(-c2cn3c(n2)sc2cc(C(=O)NCCCN4CCCCCC4)ccc23)cc1 | 1.6µM* | . | . | . | . | 1.6µM*
Nc1c(C(=O)N/N=C/c2ccc(OCc3ccccc3)cc2)cnn1-c1ccccc1 | 12µM* | -25% | -7 | 1% | 0% | 16µM*
CCN(CC)C(=O)CN1C(=O)C2(OCC(C)(C)CO2)c2ccccc21 | -4% | 2% | -7 | 12% | 13% | -4%
COCCn1c(C)cc(C(=O)COC(=O)c2ccc3ncsc3c2)c1C | 15µM* | 2% | -12 | -29% | ? | 13µM*
O=[N+]([O-])c1ccc(N/N=C/c2cccc(O)c2O)cc1 | 15µM* | ? | ? | ? | 4% | ?
CCN1CCN(CC(O)COc2cccc(OC)c2)CC1 (stereo not drawn) | 5% | 16% | 20 | 13% | 2% | 6%
Cc1cc(C(=O)CCl)c(C)n1-c1ccon1 | 2.9µM* | -28% | -95* | 21µM* | 18% | 2.3µM*
Cc1[nH]c2ccccc2c1/C=N/NC(=O)c1cc(-c2ccccc2)n[nH]1 | 18µM* | 15µM* | ? | 15µM* | 21µM* | ?
Cc1ccc(Cl)cc1N1CCN(C(=O)C2CCN(S(C)(=O)=O)CC2)CC1 | 5.8µM* | -2% | 0 | -6% | -11% | ?
O=C(CN(Cc1ccccc1Cl)C(=O)c1csnn1)NCCc1ccccc1 | -13% | -1% | 0 | 1% | -12% | 23%

Screening results from PubChem.
